“And” between values parts separate entries of the source, which are not always exact repeats. Identical values can stand only once. Results filed as inconclusive are left out. The source made the active and inactive calls. Unless noted, calls come from the whole dose curve; as a rule, active = well fitted curve in the direction sought with a large enough effect; inconclusive = small, poorly fitted or top-dose-only effect, or another doubt; inactive = no such curve, though single readings can be large; an effect the other way counts as inactive or inconclusive.

The values that follow come from PubChem BioAssay (NCATS).

The nature of assay [1]: qHTS Assay for Lipid Storage Modulators (AID 1519; calls by dose curve). The conditions noted are these: Drosophila S3 cells, BODIPY lipid droplet/cell ratio, laser cytometry, cells loaded with oleic acid. The procedure, abridged: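 Cells seeded at 5,000 per well were treated with compounds over a concentration series and loaded with oleic acid (400 uM, as added). Lipid droplet fluorescence (488 nm excitation, 500-530 nm channel) was read by laser-scanning cytometry and normalized to 20 uM Triacsin C.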
(In general: qHTS replaces the single test concentration by a dilution series.)

Assay [2] is described as follows: AP1 Signaling Pathway (AID 357; active = well fitted curve in either direction with a large enough effect, not every such curve was filed as active;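 note: ME-180 reporter cells stimulated with EGF at its EC50 level; % is set by controls: 0 for no effect and ±100 for the full control effect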). The settings on record: ME-180 AP-1-bla reporter, EGF-induced, beta-lactamase ratio, 5 h; series mostly up to 17.2 µM. A digest of the protocol: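 A ratiometric CCF4 readout (405 nm excitation; 460 and 530 nm emission) quantified AP-1-driven beta-lactamase in ME-180 cells after 5 h with compound and EC50 EGF; AC50 values were derived for activators and inhibitors.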

The nature of assay [3]: NFAT Signaling Pathway (AID 444; active = well fitted curve in either direction with a large enough effect, not every such curve was filed as active;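 note: carbachol stimulus at about its EC50 of 1 µM final; % is set by controls: 0 for no effect and ±100 for the full control effect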). The conditions noted are these: Jurkat NFAT-bla M1, carbachol, beta-lactamase ratio, 5 h. A digest of the protocol: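 Jurkat cells with NFAT-driven β-lactamase reporter and co-expressed M1 receptor, stimulated with carbachol (final 1 uM, ~EC50), compound titration, 5 h at 37 °C. CCF4 loaded 1 h at RT; 460/530 nm ratio gave %activity and AC50.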

The nature of assay [4]: Stat Signaling Pathway (AID 446; active = well fitted curve in either direction with a large enough effect, not every such curve was filed as active;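 note: ME-180 cervical cancer cells given 40 pM IL-6 alongside compound; SIE-controlled beta-lactamase reporter measured as 460/530 nm FRET emission ratio; % is set by controls: 0 for no effect and ±100 for the full control effect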). The conditions noted are these: ME-180 (cervical carcinoma) SIE beta-lactamase reporter, IL-6 stimulated, 5 h; series mostly up to 17.2 µM. A digest of the protocol: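 Emission at 460 and 530 nm (excitation 405 nm) reports SIE-controlled beta-lactamase in ME-180 cells. Cells received compound with 40 pM IL-6 for 5 hrs at 37 C; data scaled between 300 pM IL-6 and 125 nM JAK-inhibitor controls.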

The target in assay [5] is Glucocorticoid receptor (Homo sapiens) (UniProt P04150). Description: GR-EFC Redistribution (AID 451; calls by dose curve; note: potency is the fitted concentration of half-maximal effect). The conditions noted are these: CHO-K1 GR-EFC translocation, beta-gal luminescence, 2 h. A digest of the protocol: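 CHO-K1 cells expressing nuclear EA and GR-ED fragments of b-gal; compounds titrated up to 46 uM final, 2 h at 37 C. GR nuclear translocation read as complemented b-gal luminescence after 1 h RT detection.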

Assay [6] addresses Mitogen-activated protein kinase 10 (Mus musculus) (UniProt Q61831). Description: JNK3 AlphaScreen Assay (AID 530; active = well fitted curve in either direction with a large enough effect, not every such curve was filed as active;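 note: kinase came from lysate of stimulated human HepG2 cells; signal reports phosphorylation of biotinylated GST-cJun 1-79 at Ser73 with 10 µM ATP; % is set by controls: 0 for no effect and ±100 for the full control effect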). The conditions noted are these: JNK3 lysate, c-Jun phosphorylation; series mostly up to 57.1 µM. A digest of the protocol:
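Activity was read by AlphaScreen after JNK3-containing HepG2 lysate (cytokine pre-activated) phosphorylated biotinylated GST-cJun with 10 uM ATP at room temperature. Phospho-Ser73 cJun antibody with Protein-A acceptor beads provided detection.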
Background: Bead proximity is the source of the signal in Alpha formats.

Assay [7] concerns the target 3',5'-cyclic-AMP phosphodiesterase 4B (Homo sapiens) (UniProt Q07343). Description: qHTS Assay for Inhibitors of PDE-IV (AID 607; active = well fitted activation curve with a large enough effect in the main read-out, with a control signal flat, not every such curve was filed as active; note: % of control where 0% means no effect). The settings on record: HEK293 ACTOne CNG channel cells, membrane potential fluorescence; series mostly up to 22.9 µM. The procedure, abridged: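 The readout is membrane depolarisation from a cAMP-sensing CNG channel, detected with a potential dye at ex 535/em 590. Cells were HEK293-derived (endogenous PDE-IV) at 1000 cells/well, titrated up to 22.9 uM final.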

For assay [8], the target named is Cytochrome P450 3A4 (Homo sapiens) (UniProt P08684). Description: qHTS Assay for Inhibitors and Substrates of Cytochrome P450 3A4 (AID 884). Note: nearly all actives have a fitted effect of over 50% in size. Note: potency is the fitted concentration of half-maximal effect. The conditions noted are these: recombinant CYP3A4, Luciferin-PPXE luminescence; series mostly up to 57.1 µM. A digest of the protocol:
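Luminescent readout of luciferin produced by CYP3A4 (20 nM) dealkylation of Luciferin-PPXE, 25 uM (its KM). NADPH-driven reaction ran 60 min at RT after 10 min compound preincubation; data scaled to 57 uM ketoconazole as 100% inhibition.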

A short description of assay [9]: Confirmation and Secondary Assay for Modulators of Hemoglobin Beta Chain Splicing at IVS2 654 locus (AID 910).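 Note: HeLa cells stably carrying EGFP split by mutant beta-globin IVS2-654 intron; % of control where 0% means no effect.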 The conditions noted are these: HeLa EGFP-654 splicing reporter, GFP fluorescence, 48 h; series mostly up to 46.1 µM. The procedure, abridged: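 HeLa cells stably expressing EGFP interrupted by β-globin IVS2-654 intron, seeded overnight in Opti-MEM/2% FCS, then treated 2 days at 37 °C. Restored splicing read as total peak GFP intensity per well by laser scanning cytometry (488 nm excitation, 500–520 nm emission); 500 nM antisense PNA as control.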

The nature of assay [10]: Confirmation and Secondary Assay for Modulators of Hemoglobin Beta Chain Splicing at IVS2 705 locus (AID 930).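 Note: HeLa cells stably expressing the EGFP-705 splicing reporter; GFP fluorescence per well restored by corrected splicing of the IVS2-705 intron in EGFP; % of control where 0% means no effect.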 The settings on record: HeLa EGFP-705 splicing reporter, GFP fluorescence, 48 h; series mostly up to 46.1 µM. The procedure, abridged:
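Stable HeLa line with EGFP disrupted by mutant beta-globin intron 2 (705). Overnight attachment, then 2 days of compound at 37C, 5% CO2. Signal: peak GFP intensity summed over objects 5-250 µm.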

Assay [11] has as its target Ubiquitin carboxyl-terminal hydrolase 1 (Homo sapiens) (UniProt O94782). Description: Inhibitors of USP1/UAF1: Pilot qHTS (AID 504865).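 Note: rhodamine fluorescence freed from ubiquitin-rhodamine substrate followed over time; top concentration of the series differs between compounds; % is set by controls: 0 for no effect and ±100 for the full control effect; nearly all actives have a fitted effect of over 35% in size.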 The conditions noted are these: purified USP1/UAF1, Ub-rhodamine cleavage fluorescence; series mostly up to 114 µM. The procedure, abridged:
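Kinetic fluorescence assay: 1nM USP1/UAF1, 15 min compound preincubation, then 150nM Ub-Rho; 480/540 nm.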

Assay [12] has as its target Luciferin 4-monooxygenase (Photinus pyralis) (UniProt P08659). Description: Biochemical firefly luciferase enzyme assay for NPC (AID 624030).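 Note: purified P. pyralis luciferase at 10 nM with luciferin and ATP substrate; 0% = DMSO and -100% = full luciferase inhibition by PTC124 control; nearly all actives have a fitted effect of over 70% in size.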 The settings on record: purified P. pyralis luciferase, luminescence, 5 min; series mostly up to 58.6 µM. A digest of the protocol:
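Purified P. pyralis luciferase at 10 nM in 50 mM Tris Acetate (final), luminescence read within 5 minutes of enzyme addition to compounds. Activity normalised to PTC124 versus DMSO; concentration-response curves classed by r2, magnitude and activity.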

A short description of assay [13]: S16 Schwann cell PMP22 intronic element firefly luciferase assay (AID 624032).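 Note: plate controls were DMSO for no effect and PTC124 positive control mean for full effect; nearly all actives have a fitted effect of over 30% in size.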 The conditions noted are these: S16 rat Schwann cells, PMP22 element FLuc, 24 h; series mostly up to 57.5 µM. The procedure, abridged: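 Rat S16 Schwann cells stably carrying firefly luciferase driven by a PMP22 intronic element, in 10% FBS, treated 24 h at 37 C. ONE-Glo luminescence normalized to PTC124 control and DMSO (0%); curves classed by r2, magnitude and activity.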

A short description of assay [14]: qHTS profiling for inhibitors of Plasmodium falciparum proliferation (AID 504749).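 Note: 0% = DMSO vehicle and full inhibition = artemisinin control; nearly all actives have a fitted effect of over 60% in size.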 The conditions noted are these: P. falciparum in erythrocytes, SYBR Green DNA, 72 h. A digest of the protocol:
(§1)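 Each compound contacts P. falciparum-infected red blood cells for 72 h at 37 C; lysis buffer (Tris, EDTA, saponin, Triton X, SYBR Green I) is added and fluorescence measured next morning; values normalized to controls.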

In assay [15] the test system is C2A. Described as above. The conditions noted are these: P. falciparum in erythrocytes, SYBR Green DNA, 72 h; series mostly up to 28.7 µM. A digest of the protocol: as §1
Assay [16] has as its system CP185. Described as above. The settings on record: P. falciparum in erythrocytes, SYBR Green DNA, 72 h; series mostly up to 28.7 µM. The procedure, abridged:
as §1

Assay [17] has as its system FAB9. The description is as above. The settings on record: P. falciparum in erythrocytes, SYBR Green DNA, 72 h; series mostly up to 28.7 µM. A digest of the protocol:
as §1

Assay [18] concerns the target Cytochrome P450 1A2 (Homo sapiens) (UniProt P05177). Description: p450-cyp1a2 (AID 410; calls by dose curve; note: potency is the fitted concentration of half-maximal effect;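 for activity change, negative = inhibition: -100% = full effect of reference inhibitor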). The settings on record: recombinant CYP1A2, luciferin-ME demethylation, luminescence; series mostly up to 25.6 µM. A digest of the protocol: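 Luminescent demethylation readout: Luciferin-ME (100uM, equal to Km) turned over by 20nM CYP1A2 for 60 min at room temperature after NADPH regeneration addition, following 10 min compound preincubation. Normalization used 57 uM furafylline as full inhibition.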

Assay [19] addresses Glucocorticoid receptor (Homo sapiens) (UniProt P04150). Description: GR-GFP Redistribution (AID 450;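 active = compounds whose dose series gives a full or clear partial fitted curve of increased nuclear translocation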; note: potency is the fitted concentration of half-maximal effect). The settings on record: U2OS GR-GFP nuclear translocation, laser cytometry, 2 h.
For assay [20], the target named is Cytochrome P450 3A4 (Homo sapiens) (UniProt P08684). Description: qHTS Assay for Activators of Cytochrome P450 3A4 (AID 885). Note: nearly all actives have a fitted effect of over 65% in size. The conditions noted are these: recombinant CYP3A4, Luciferin-PPXE luminescence, 60 min; series mostly up to 57.1 µM. A digest of the protocol:
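Activators are scored by enhanced luminescence from CYP3A4 conversion of luciferin-PPXE (25uM, equal to KM) to luciferin, after 60 min at RT with an NADPH-regenerating system.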

[21] abbreviates: measured here: cell count channel max response.
Where [22] appears, read: measured here: lipid channel max response.
Setting [23] is: at 28.7 µM (top of the series), parasite line A.
Where [24] appears, read: at 28.7 µM (top of the series), parasite line B.

Chain of Luciferin 4-monooxygenase (Photinus pyralis) (P08659 whole entry, looked up): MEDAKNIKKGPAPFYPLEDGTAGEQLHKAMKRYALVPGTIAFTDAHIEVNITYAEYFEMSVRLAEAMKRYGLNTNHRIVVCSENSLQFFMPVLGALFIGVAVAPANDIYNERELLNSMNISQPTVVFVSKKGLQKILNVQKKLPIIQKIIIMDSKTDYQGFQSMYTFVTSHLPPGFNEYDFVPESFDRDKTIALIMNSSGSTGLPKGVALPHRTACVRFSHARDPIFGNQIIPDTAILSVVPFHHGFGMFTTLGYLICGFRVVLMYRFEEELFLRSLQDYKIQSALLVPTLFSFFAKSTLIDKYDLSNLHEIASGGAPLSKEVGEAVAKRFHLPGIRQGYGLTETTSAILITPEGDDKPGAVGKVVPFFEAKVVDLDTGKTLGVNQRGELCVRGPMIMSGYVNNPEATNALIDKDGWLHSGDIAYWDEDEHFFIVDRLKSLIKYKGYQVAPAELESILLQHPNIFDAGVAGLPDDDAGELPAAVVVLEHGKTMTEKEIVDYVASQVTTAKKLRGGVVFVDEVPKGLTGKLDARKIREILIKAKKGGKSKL
Chain of 3',5'-cyclic-AMP phosphodiesterase 4B (Homo sapiens) (Q07343 whole entry, looked up): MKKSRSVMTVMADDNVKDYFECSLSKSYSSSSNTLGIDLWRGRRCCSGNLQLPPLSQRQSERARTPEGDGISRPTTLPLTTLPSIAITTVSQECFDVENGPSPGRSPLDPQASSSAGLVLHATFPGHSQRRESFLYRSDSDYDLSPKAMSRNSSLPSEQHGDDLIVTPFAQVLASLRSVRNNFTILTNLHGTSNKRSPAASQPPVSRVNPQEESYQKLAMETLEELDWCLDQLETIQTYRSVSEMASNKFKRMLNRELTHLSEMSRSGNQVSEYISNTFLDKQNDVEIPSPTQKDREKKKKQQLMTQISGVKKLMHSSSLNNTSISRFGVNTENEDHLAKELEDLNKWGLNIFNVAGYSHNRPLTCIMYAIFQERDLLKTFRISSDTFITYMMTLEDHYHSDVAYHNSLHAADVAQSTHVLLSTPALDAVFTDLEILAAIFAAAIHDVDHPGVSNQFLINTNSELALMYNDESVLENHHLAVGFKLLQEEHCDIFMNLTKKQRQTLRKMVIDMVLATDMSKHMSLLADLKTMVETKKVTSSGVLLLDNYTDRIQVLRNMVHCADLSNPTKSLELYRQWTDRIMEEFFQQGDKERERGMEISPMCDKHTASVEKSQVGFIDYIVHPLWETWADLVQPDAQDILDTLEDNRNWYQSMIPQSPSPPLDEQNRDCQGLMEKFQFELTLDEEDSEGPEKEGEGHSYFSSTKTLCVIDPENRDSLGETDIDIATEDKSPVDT
Chain of Cytochrome P450 3A4 (Homo sapiens) (P08684 whole entry, looked up): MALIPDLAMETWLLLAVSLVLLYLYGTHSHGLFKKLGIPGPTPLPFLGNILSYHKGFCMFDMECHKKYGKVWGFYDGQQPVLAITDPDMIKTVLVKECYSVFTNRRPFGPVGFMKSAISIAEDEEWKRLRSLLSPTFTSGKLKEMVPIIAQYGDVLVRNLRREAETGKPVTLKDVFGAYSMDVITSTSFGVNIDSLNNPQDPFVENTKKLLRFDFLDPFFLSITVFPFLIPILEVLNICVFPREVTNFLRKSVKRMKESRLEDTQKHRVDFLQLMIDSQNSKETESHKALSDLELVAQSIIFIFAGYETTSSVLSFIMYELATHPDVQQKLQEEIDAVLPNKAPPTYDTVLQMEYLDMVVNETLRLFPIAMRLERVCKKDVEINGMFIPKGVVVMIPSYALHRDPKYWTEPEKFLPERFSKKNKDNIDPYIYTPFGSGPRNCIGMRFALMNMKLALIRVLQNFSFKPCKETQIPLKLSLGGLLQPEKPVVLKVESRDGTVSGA
Chain of Glucocorticoid receptor (Homo sapiens) (P04150 whole entry, looked up, the tested form may be a part): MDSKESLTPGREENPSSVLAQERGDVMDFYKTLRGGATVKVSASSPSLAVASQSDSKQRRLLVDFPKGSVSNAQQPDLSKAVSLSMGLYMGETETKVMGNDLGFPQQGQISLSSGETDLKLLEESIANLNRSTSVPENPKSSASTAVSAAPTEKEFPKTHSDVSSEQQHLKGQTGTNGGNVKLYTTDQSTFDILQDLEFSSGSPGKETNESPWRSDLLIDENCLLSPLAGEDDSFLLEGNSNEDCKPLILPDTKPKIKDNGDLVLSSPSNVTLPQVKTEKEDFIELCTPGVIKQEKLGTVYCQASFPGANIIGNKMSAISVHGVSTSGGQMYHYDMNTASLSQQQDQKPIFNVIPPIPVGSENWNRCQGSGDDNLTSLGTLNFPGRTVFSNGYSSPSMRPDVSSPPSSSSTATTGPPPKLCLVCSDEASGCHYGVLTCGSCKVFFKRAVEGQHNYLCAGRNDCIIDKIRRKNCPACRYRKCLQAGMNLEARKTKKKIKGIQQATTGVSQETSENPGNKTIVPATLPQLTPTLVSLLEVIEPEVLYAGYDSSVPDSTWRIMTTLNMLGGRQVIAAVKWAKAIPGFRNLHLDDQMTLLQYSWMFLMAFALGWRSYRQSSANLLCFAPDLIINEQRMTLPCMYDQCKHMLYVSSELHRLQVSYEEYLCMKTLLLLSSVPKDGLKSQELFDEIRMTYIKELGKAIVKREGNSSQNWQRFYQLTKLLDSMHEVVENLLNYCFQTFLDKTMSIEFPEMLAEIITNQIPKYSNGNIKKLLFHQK
Chain of Ubiquitin carboxyl-terminal hydrolase 1 (Homo sapiens) (O94782 whole entry, looked up): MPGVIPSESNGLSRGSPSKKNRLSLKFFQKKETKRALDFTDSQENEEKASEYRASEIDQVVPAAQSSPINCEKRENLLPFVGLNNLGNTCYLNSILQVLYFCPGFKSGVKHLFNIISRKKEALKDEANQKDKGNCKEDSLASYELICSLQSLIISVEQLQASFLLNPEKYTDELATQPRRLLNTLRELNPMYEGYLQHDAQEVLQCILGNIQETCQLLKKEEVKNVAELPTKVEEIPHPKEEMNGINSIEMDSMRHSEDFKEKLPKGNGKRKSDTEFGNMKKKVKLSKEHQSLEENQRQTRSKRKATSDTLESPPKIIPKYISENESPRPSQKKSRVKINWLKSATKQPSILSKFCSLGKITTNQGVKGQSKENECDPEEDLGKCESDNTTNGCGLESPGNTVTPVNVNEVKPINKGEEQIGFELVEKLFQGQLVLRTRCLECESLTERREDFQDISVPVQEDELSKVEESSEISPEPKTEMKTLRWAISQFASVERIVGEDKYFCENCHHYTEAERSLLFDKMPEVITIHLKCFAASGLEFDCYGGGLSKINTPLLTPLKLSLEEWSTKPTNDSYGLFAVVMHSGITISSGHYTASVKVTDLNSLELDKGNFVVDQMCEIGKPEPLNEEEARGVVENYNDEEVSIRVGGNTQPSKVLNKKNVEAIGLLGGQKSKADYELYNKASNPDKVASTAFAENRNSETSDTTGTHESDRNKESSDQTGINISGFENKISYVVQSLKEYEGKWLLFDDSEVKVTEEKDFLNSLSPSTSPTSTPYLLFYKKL
Chain of Cytochrome P450 1A2 (Homo sapiens) (P05177 whole entry, looked up): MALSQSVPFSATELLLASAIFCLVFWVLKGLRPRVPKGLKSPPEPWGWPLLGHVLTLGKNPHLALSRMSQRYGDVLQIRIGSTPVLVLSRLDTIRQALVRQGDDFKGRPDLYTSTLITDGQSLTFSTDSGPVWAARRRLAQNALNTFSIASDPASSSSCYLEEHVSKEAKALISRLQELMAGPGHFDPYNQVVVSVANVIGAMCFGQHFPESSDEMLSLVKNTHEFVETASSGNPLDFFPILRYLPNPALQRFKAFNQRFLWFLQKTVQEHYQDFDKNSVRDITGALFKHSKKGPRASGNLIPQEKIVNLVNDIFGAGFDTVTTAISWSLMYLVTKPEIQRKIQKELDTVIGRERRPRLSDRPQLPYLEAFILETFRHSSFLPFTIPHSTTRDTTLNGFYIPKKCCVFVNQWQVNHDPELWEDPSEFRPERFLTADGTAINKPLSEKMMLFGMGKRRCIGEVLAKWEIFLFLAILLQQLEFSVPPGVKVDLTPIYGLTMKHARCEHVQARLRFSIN

Regarding `NC(N)=N/N=C\c1c(Cl)cccc1Cl`, the activity change, negative = inhibition in assay [1] (at 57.5 µM (top of the series)) is 6.25% (inactive). Besides, the max response in assay [1] (setting [21]) is 12.3%; in [1] (setting [22]) it was 22.6%.

Consider `COc1ccc(NC(=O)N2CC3(CCN(C(=O)Oc4ccccc4)CC3)C2)cc1`, for which the outcome in assay [2], in assay [4] and in assay [6] was inactive. Besides, the activity change, negative = inhibition in [3] (at 7.69 µM (top of the series)) was 3.27% (inactive). Besides, the Potency in assay [5] was > 46 µM (inactive). Further, the Potency entry in [7] was “inactive”.

For `O=C(O)COc1ccc(Cl)cc1Cl`, the Potency entry in assay [8], in assay [9], in [10] and in [11] was “inactive” throughout. The activity change, negative = inhibition in assay [1] (at 57.5 µM (top of the series)) was -1.59% (inactive). Also, the results for the max response in assay [1] (setting [21]) and in assay [1] (setting [22]) were -3.68% and -7.52%, respectively.

On to `ClC1=C(Cl)C2(Cl)C3C4CC(C5OC45)C3C1(Cl)C2(Cl)Cl` (stereo not drawn), for which the call in [6] was inactive. Also, the Potency entry in [9], in assay [10], in assay [12], in [13], in assay [15] and in assay [16] was “inactive” each time. In addition, in assay [17], the Potency entry was “inactive”. The activity change, negative = inhibition in assay [1] (at 57.5 µM (top of the series)) was 3.37% (inactive). Also, the max response is 8.98% in [1] (setting [21]) and 15.6% in [1] (setting [22]). The activity, negative = inhibition in assay [14] (setting [23]) is -12.8% (inactive); in assay [14] (setting [24]) it was -9.6% (inactive).

Regarding `COc1ccc2c(c1O)-c1c(OC)c(OC)cc3c1[C@H](C2)N(C)CC3`, the outcome in [2], in [4] and in assay [6] was inactive. Further, the Potency was 10 µM (active) in assay [18]; > 20.6 µM (inactive) and > 46 µM (inactive) in assay [19]. Further, the activity change, negative = inhibition is -3.12% (inactive) in assay [3] (at 17.2 µM (top of the series)) and 2.04% (inactive) in [1] (at 25.7 µM (top of the series)). Further, the Potency result in assay [7] and in assay [20] was “inactive” in each case. In addition, the figures for the max response in [1] (setting [21]) and in [1] (setting [22]) were 5.35% and 2.2%, respectively.

`COc1cc2occc2c2oc(=O)ccc12`: the Potency in assay [8] is 12.6 µM (active). Moreover, the Potency entry in assay [20], in assay [9] and in [10] was “inactive” throughout.

Take `COc1ccc(NC(=O)N2CC[C@@]3(CCCN(C(=O)Oc4ccccc4)C3)C2)cc1`: the outcome in [2], in assay [4] and in assay [6] was inactive. In addition, the Potency result in [18], in [7] and in assay [20] was “inactive” each time. Besides, in assay [3] (at 7.69 µM (top of the series)), the activity change, negative = inhibition was 4.32% (inactive).

`CN1CC[C@@]2(CCCN(C(=O)c3ccco3)C2)C1`: the result in [2], in assay [4] and in assay [6] was inactive. Besides, the Potency entry in [18], in assay [7] and in assay [20] was “inactive” each time. Besides, the values for the activity change, negative = inhibition in [3] (at 7.69 µM (top of the series)) and in assay [1] (at 57.5 µM (top of the series)) were -15.5% (inactive) and 5.37% (inactive), respectively. In assay [5], the Potency is > 46 µM (inactive). For the same molecule, the max response in [1] (setting [21]) was found to be 10.7%; in assay [1] (setting [22]) it was 19.3%.

Turning to `C[N+]1([O-])[C@@H]2CC(OC(=O)[C@@H](CO)c3ccccc3)C[C@@H]1[C@H]1O[C@H]12` (stereo partly drawn), the result in assay [2] and in assay [4] was inactive. Also, the Potency result in assay [18], in assay [7], in assay [11], in [12], in [13] and in [15] was “inactive” in each case. Further, the Potency entry in assay [16] and in assay [17] was “inactive” in each case. Also, the activity change, negative = inhibition was -78.2% (active) in assay [3] (at 7.69 µM (top of the series)), -52.1% (active) in [3] (at 17.2 µM (top of the series)) and 0.148% (inactive) in assay [1] (at 25.7 µM (top of the series)). The Potency in assay [19] was > 20.6 µM (inactive) and > 46 µM (inactive); in assay [5] it was > 20.6 µM (inactive) and > 9.22 µM (inactive). For the same molecule, the max response in assay [1] (setting [21]) was found to be 26%; in [1] (setting [22]) it was 27.4%. In addition, the activity, negative = inhibition was -0.201% (inactive) in [14] (at 12.8 µM (top of the series), parasite line A); -5.73% (inactive) in [14] (at 12.8 µM (top of the series), parasite line B); 13.1% (inactive) in [14] (setting [23]); 10.8% (inactive) in assay [14] (setting [24]).
